Data as given in PubChem BioAssay (EPA / NIEHS).
Records with an inconclusive call do not appear. Calls of active or inactive are those of the source. How the source made its calls, unless noted: active means hit-call score of the fitted dose curve at least 0.9, where 1 is the maximum; inconclusive means response in the unintended direction; inactive means score below 0.9.

Legend:
[1] = target: Nuclear receptor subfamily 1 group I member 3 (Homo sapiens) (UniProt Q14994); test: ATG_CAR_TRANS: Attagene TRANS-FACTORIAL HepG2 Assay for human Constitutive Androstane Receptor (CAR) (AID 2282969); conditions: HepG2 Attagene TRANS-FACTORIAL CAR reporter;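 further: activators raise reporter mRNA above DMSO so AC50 marks induction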
Outline: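 Readout is reporter mRNA induction, quantified by fluorescent primer extension and capillary electrophoresis after RT-PCR. Cells were HepG2 transiently carrying chimeric NR-Gal4 constructs with GAL4-UAS reporters, treated for 24 h; activity scored upward from DMSO.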

[2] = target: Estrogen receptor (Homo sapiens) (UniProt P03372); test: ATG_ERa_TRANS: Attagene TRANS-FACTORIAL HepG2 Assay for human Estrogen Receptor alpha (ERa) (AID 2282970); conditions: HepG2 Attagene TRANS ERa GAL4 reporter, mRNA
Chain of Estrogen receptor (Homo sapiens) (P03372 whole entry, looked up, the tested form may be a part): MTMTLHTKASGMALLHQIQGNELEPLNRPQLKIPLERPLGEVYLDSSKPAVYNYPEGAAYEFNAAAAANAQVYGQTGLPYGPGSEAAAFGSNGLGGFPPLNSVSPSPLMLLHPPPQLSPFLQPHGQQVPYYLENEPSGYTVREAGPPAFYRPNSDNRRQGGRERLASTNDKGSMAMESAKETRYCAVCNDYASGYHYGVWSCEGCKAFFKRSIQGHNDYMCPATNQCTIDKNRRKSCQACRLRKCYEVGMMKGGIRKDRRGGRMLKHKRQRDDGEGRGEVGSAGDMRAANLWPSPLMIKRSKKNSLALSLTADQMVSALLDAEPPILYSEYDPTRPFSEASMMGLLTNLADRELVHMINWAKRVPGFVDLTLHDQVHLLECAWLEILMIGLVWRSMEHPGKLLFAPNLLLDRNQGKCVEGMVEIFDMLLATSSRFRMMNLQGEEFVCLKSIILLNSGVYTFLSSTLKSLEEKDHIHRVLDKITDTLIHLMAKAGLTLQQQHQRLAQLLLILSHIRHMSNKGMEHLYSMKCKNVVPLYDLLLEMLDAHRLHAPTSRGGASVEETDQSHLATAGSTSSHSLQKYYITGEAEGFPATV
Outline: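 Transactivation via ERa-Gal4 chimera in HepG2; 24 hour incubation; reporter mRNA detected by fluorescence RT-PCR and capillary electrophoresis.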

[3] = target: X-box-binding protein 1 (Homo sapiens) (UniProt P17861); test: ATG_Xbp1_CIS: Attagene CIS-FACTORIAL HepG2 Assay for human X-box Binding Protein 1 (XBP1) (AID 2282972; active means hit-call score of the fitted dose curve at least 0.9, where 1 is the maximum; inactive means score below 0.9); conditions: HepG2 XBP1 cis-element reporter, Attagene multiplex; actives raise or lower the signal
Chain of X-box-binding protein 1 (Homo sapiens) (P17861 whole entry, looked up): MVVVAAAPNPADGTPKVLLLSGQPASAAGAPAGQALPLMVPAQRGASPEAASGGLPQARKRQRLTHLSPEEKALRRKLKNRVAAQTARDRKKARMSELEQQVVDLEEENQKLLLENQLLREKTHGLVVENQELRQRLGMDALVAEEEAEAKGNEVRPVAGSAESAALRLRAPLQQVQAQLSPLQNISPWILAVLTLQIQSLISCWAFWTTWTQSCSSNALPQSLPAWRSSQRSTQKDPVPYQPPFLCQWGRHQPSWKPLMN
Outline: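 HepG2 cells transiently transfected with cis-regulated multiple reporter transcription units; endogenous transcription factor activity measured 24 hours after chemical dosing. Reporter mRNA quantified by RT-PCR, 6-FAM primer extension, HpaI digestion and capillary electrophoresis; bidirectional fitting versus DMSO.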

[4] = ATG_M_19_TRANS: Attagene TRANS-FACTORIAL HepG2 Assay for M19 Transcription Factor (Internal Marker) (AID 2282974); conditions: HepG2 Attagene TRANS-FACTORIAL M19 internal marker reporter
Outline: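 HepG2 cells transiently transfected with multiple GAL4-UAS reporter transcription units were exposed to chemicals for 24 h. Reporter mRNA was read by RT-PCR, 6-FAM primer extension, HpaI digestion and capillary electrophoresis; gain of signal fitted relative to DMSO.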

[5] = ATG_GAL4_TRANS: Attagene TRANS-FACTORIAL HepG2 Assay for GAL4 (Internal Marker) (AID 2282976); conditions: HepG2 Attagene TRANS GAL4 internal marker reporter
Outline: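 Fluorescence from capillary electrophoresis of labelled RT-PCR products quantifies reporter mRNA induction after 24 h dosing of HepG2 cells carrying transfected GAL4-UAS reporter transcription units. Vehicle DMSO serves as baseline.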

[6] = target: Oxysterols receptor LXR-beta (Homo sapiens) (UniProt P55055); test: ATG_LXRb_TRANS: Attagene TRANS-FACTORIAL HepG2 Assay for human Liver X Receptor beta (LXRb) (AID 2282981); conditions: HepG2 Attagene TRANS GAL4-LXRb reporter, mRNA
Chain of Oxysterols receptor LXR-beta (Homo sapiens) (P55055 whole entry, looked up, the tested form may be a part): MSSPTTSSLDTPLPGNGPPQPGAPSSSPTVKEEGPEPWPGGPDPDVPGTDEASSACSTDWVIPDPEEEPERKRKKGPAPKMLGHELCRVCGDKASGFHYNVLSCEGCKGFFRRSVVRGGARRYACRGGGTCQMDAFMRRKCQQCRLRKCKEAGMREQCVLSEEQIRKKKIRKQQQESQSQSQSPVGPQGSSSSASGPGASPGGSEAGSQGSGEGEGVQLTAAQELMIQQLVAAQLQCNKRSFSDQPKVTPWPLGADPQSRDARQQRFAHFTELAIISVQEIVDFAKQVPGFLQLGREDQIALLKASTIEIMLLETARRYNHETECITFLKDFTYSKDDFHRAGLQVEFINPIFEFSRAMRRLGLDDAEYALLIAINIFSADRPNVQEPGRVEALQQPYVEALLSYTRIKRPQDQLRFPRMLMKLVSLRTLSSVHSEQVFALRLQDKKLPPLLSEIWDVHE
Outline: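 Transient transfection HepG2 (multiplexed RTUs, GAL4-UAS); NR-Gal4 chimera; 24 h exposure; RNA → RT-PCR → 6-FAM primer extension → HpaI → CE; increase vs DMSO.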

[7] = ATG_M_32_TRANS: Attagene TRANS-FACTORIAL HepG2 Assay for M32 Transcription Factor (Internal Marker) (AID 2282984); conditions: HepG2 Attagene TRANS M32 internal marker reporter;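 further: transcript level of a background control reporter unit measured by RT-PCR and capillary electrophoresis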
Outline: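 Measures reporter mRNA induction in human HepG2 liver cells after 24 h chemical treatment. Transcripts from transiently transfected GAL4-UAS reporter units are amplified, fluorescently labelled and sized by capillary electrophoresis; gain of signal relative to DMSO.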

[8] = target: Transcriptional activator Myb (Homo sapiens) (UniProt P10242); test: ATG_Myb_CIS: Attagene CIS-FACTORIAL HepG2 Assay for human Myeloblastosis (Myb) Proto-Oncogene Transcription Factor (AID 2282986; active means hit-call score of the fitted dose curve at least 0.9, where 1 is the maximum; inactive means score below 0.9); conditions: HepG2 Attagene CIS-FACTORIAL Myb reporter transcription; actives raise or lower the signal
Outline: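 HepG2 cells were transiently transfected with cis-regulated multiple reporter transcription units reflecting endogenous Myb activity, then exposed to compound for 24 hours. Reporter mRNA was measured by RT-PCR with capillary electrophoresis; bidirectional fitting versus DMSO baseline.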

[9] = ATG_NFI_CIS: Attagene CIS-FACTORIAL HepG2 Assay for human Nuclear Factor I (NFI) (AID 2282989; active means hit-call score of the fitted dose curve at least 0.9, where 1 is the maximum; inactive means score below 0.9); conditions: HepG2 cis-regulatory reporter, NFI response element transcription; actives raise or lower the signal
Outline: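 Reporter transcription driven by endogenous transcription factors in HepG2 cells; 24 h treatment. Quantitation by labelled RT-PCR fragments on capillary electrophoresis, gain- or loss-of-signal relative to DMSO.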

[10] = target: Myc proto-oncogene protein (Homo sapiens) (UniProt P01106); test: ATG_Myc_CIS: Attagene CIS-FACTORIAL HepG2 Assay for human Myelocytomatosis (Myc) Proto-Oncogene Transcription Factor (AID 2282990; active means hit-call score of the fitted dose curve at least 0.9, where 1 is the maximum; inactive means score below 0.9); conditions: HepG2, Attagene cis-reporter transcription factor activity; actives raise or lower the signal
Chain of Myc proto-oncogene protein (Homo sapiens) (P01106 whole entry, looked up, the tested form may be a part): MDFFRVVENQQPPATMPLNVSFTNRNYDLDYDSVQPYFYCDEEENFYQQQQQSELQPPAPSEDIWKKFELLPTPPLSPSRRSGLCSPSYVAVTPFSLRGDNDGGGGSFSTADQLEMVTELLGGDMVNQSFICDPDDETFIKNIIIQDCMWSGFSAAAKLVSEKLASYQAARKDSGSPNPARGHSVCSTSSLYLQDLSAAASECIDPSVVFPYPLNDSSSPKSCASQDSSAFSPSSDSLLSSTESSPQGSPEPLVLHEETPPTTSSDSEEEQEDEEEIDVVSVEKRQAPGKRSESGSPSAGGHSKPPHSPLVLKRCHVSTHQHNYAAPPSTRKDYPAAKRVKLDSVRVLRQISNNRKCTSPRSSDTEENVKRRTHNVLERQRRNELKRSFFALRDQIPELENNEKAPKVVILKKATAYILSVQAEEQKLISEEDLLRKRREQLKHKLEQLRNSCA
Outline: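 After 24 h chemical treatment of HepG2 cells carrying multiplexed cis-regulated reporter constructs, reporter transcripts quantified by RT-PCR and capillary electrophoresis of fluorescent fragments. Gain or loss fitted against DMSO baseline.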

[11] = target: Glucocorticoid receptor (Homo sapiens) (UniProt P04150); test: ATG_GR_TRANS: Attagene TRANS-FACTORIAL HepG2 Assay for human Glucocorticoid Receptor (GR) (AID 2282978); conditions: HepG2 Attagene TRANS GR reporter, mRNA transcription;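 further: activators score as hits since higher reporter transcript over DMSO is fitted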
Chain of Glucocorticoid receptor (Homo sapiens) (P04150 whole entry, looked up, the tested form may be a part): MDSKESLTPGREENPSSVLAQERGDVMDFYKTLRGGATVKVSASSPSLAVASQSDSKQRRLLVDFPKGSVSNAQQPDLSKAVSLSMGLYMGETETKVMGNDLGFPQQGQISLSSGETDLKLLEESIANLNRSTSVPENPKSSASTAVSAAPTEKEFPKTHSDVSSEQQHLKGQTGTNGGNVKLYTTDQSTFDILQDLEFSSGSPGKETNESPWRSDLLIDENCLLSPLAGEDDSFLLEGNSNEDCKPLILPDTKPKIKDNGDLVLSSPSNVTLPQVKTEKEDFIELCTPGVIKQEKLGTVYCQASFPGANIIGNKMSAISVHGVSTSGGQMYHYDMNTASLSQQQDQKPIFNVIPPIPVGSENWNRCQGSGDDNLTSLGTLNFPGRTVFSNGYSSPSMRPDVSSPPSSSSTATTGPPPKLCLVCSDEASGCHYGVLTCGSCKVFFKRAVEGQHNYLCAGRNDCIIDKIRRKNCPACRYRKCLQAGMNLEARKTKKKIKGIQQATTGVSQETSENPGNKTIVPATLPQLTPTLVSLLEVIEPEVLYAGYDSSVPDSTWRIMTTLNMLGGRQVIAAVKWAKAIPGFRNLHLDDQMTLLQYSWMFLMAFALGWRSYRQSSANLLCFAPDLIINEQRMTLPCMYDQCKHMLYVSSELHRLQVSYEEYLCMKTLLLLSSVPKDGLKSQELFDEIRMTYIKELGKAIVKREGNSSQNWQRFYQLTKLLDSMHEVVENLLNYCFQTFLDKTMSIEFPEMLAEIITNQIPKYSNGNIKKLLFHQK
Outline: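 HepG2 cells transiently transfected with multiplexed reporter units in which chimeric NR-GAL4 proteins drive GAL4-UAS reporters; 24 h compound exposure. Reporter mRNA measured by RT-PCR, 6-FAM labelling, HpaI digestion and capillary electrophoresis; gain-of-signal fitted versus DMSO.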

[12] = target: Hepatocyte nuclear factor 4-alpha (Homo sapiens) (UniProt P41235); test: ATG_HNF4a_TRANS: Attagene TRANS-FACTORIAL HepG2 Assay for human Hepatocyte Nuclear Factor 4 alpha (HNF4a) (AID 2282982); conditions: HepG2 HNF4a transactivation reporter, mRNA readout
Chain of Hepatocyte nuclear factor 4-alpha (Homo sapiens) (P41235 whole entry, looked up, the tested form may be a part): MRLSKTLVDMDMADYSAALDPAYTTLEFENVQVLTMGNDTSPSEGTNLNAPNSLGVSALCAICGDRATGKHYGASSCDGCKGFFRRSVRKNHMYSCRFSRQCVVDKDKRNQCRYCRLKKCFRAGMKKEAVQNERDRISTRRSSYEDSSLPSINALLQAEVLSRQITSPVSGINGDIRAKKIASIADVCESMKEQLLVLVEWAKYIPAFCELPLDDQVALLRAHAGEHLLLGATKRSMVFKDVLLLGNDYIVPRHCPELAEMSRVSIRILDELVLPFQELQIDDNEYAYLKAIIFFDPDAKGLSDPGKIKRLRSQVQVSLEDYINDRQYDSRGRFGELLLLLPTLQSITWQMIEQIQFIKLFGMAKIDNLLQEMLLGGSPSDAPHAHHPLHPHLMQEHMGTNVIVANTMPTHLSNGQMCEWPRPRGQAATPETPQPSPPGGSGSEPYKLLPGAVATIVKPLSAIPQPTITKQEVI
Outline: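 Readout is fluorescent reporter-transcript fragments resolved by capillary electrophoresis after RT-PCR from HepG2 cells dosed for 24 h. Cells carried transfected GAL4-UAS reporter constructs measuring exogenous NR-GAL4 chimera activity; DMSO served as baseline.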

[13] = ATG_M_06_TRANS: Attagene TRANS-FACTORIAL HepG2 Assay for M06 Transcription Factor (Internal Marker) (AID 2282983); conditions: HepG2 Attagene TRANS M06 internal marker reporter;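 further: reporter transcript level by RT-PCR then capillary electrophoresis fluorescence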
Outline: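 Measured by capillary electrophoresis of fluorescently labelled RT-PCR products, this endpoint reflects reporter mRNA in HepG2 cells harbouring exogenous NR-GAL4 reporter constructs after 24 h exposure, with DMSO as baseline.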

[14] = target: Nuclear receptor subfamily 4 group A member 2 (Homo sapiens) (UniProt P43354); test: ATG_NURR1_TRANS: Attagene TRANS-FACTORIAL HepG2 Assay for human Nuclear Receptor Related Protein 1 (NURR1) (AID 2282985); conditions: HepG2 Attagene TRANS reporter, mRNA readout
Outline: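 Transient transfection of HepG2, human liver cells, with multiple GAL4-UAS reporter transcription units. Cells dosed 24 h, RNA isolated, reverse-transcribed, PCR-amplified, FAM-labelled, HpaI-digested, sized by capillary electrophoresis. DMSO served as negative control.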

[15] = target: Nuclear respiratory factor 1 (Homo sapiens) (UniProt Q16656); test: ATG_NRF1_CIS: Attagene CIS-FACTORIAL HepG2 Assay for human Nuclear Respiratory Factor 1 (NRF1) Orphan Gene (AID 2282987; active means hit-call score of the fitted dose curve at least 0.9, where 1 is the maximum; inactive means score below 0.9); conditions: HepG2 NRF1 cis-element reporter, Attagene multiplex; actives raise or lower the signal
Chain of Nuclear respiratory factor 1 (Homo sapiens) (Q16656 whole entry, looked up): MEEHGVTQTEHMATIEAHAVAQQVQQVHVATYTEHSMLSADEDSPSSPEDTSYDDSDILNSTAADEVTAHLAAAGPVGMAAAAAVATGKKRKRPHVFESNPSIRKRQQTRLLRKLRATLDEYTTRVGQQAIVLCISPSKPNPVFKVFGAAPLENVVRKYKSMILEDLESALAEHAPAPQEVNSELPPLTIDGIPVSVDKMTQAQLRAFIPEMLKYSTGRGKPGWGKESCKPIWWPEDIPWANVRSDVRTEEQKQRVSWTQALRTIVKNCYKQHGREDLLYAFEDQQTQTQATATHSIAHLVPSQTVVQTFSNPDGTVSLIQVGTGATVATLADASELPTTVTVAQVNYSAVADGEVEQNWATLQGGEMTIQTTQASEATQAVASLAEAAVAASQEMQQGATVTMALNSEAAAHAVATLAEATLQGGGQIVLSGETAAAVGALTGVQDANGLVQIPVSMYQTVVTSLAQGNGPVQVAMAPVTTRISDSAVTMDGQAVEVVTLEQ
Outline: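 HepG2 cells transiently transfected with multiple reporter transcription units under cis-regulatory promoter control, so endogenous transcription-factor activity is read. After 24 h compound exposure, reporter mRNA quantified by RT-PCR, fluorescent labelling, HpaI digestion and capillary electrophoresis; bidirectional fitting versus DMSO.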

[16] = target: Steroid hormone receptor ERR1 (Homo sapiens) (UniProt P11474); test: ATG_ERRa_TRANS: Attagene TRANS-FACTORIAL HepG2 Assay for human Estrogen-Related Receptor alpha (ERRa) (AID 2282971); conditions: HepG2 Attagene TRANS reporter, ERRa transactivation
Chain of Steroid hormone receptor ERR1 (Homo sapiens) (P11474 whole entry, looked up, the tested form may be a part): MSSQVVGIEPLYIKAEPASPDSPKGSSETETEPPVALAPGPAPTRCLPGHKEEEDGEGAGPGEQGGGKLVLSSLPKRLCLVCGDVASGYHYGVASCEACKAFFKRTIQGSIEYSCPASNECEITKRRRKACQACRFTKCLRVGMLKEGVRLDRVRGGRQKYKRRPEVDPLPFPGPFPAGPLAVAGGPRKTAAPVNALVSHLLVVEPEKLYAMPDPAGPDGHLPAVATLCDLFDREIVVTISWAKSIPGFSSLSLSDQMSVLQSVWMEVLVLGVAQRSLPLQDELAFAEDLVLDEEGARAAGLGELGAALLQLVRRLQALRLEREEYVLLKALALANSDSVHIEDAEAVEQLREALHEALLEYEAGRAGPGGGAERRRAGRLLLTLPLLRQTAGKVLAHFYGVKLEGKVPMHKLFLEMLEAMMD
Outline: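 HepG2 cells were transiently transfected with multiple GAL4-UAS reporter units, then dosed with compound for 24 h. Total RNA was reverse-transcribed, reporter cDNA PCR-amplified and fluorescently labelled, and fragments resolved by capillary electrophoresis; induction was compared with DMSO.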

[17] = target: Androgen receptor (Homo sapiens) (UniProt P10275); test: ATG_AR_TRANS: Attagene TRANS-FACTORIAL HepG2 Assay for human Androgen Receptor (AR) (AID 2282973); conditions: HepG2 Attagene TRANS-FACTORIAL AR reporter transcription
Outline: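 Transfected HepG2, 24 h treatment, chimeric NR-Gal4 driving GAL4-UAS reporters. mRNA induction by RT-PCR/capillary electrophoresis fluorescence; DMSO as negative control and baseline.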

[18] = target: Estrogen-related receptor gamma (Homo sapiens) (UniProt P62508); test: ATG_ERRg_TRANS: Attagene TRANS-FACTORIAL HepG2 Assay for human Estrogen-Related Receptor gamma (ERRg) (AID 2282977); conditions: HepG2 Attagene TRANS reporter, ERRg transactivation;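 further: hits increase reporter signal over DMSO so potencies reflect activators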
Outline: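 HepG2 cells transiently transfected with multiplexed GAL4-UAS reporter units driven by chimeric NR-Gal4 proteins; 24 h exposure. Reporter mRNA quantified by RT-PCR, fluorescent labelling, HpaI digestion and capillary electrophoresis; gain of signal vs DMSO.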

[19] = target: Bile acid receptor (Homo sapiens) (UniProt Q96RI1); test: ATG_FXR_TRANS: Attagene TRANS-FACTORIAL HepG2 Assay for Farnesoid X Receptor (FXR) (AID 2282979); conditions: HepG2 Attagene TRANS FXR-GAL4 reporter transcription;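 further: hits raise reporter mRNA above DMSO so AC50 marks FXR activation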
Chain of Bile acid receptor (Homo sapiens) (Q96RI1 whole entry, looked up, the tested form may be a part): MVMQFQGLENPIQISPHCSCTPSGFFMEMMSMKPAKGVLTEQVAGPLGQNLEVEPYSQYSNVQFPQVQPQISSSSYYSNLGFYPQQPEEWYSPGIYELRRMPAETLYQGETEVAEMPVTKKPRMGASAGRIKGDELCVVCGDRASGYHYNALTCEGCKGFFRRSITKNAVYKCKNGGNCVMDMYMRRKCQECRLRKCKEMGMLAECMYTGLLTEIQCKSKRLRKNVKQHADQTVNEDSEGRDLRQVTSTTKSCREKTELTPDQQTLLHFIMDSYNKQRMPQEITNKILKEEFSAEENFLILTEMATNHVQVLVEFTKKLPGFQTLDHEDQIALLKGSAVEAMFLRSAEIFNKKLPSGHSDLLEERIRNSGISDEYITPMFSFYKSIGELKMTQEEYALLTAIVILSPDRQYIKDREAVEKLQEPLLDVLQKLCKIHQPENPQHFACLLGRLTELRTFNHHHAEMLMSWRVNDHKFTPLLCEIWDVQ
Outline: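 Chimeric FXR-GAL4 activity in transiently transfected human HepG2 liver cells is scored as induction of reporter mRNA after 24 h of dosing. Detection uses RT-PCR with fluorescent labelling and capillary electrophoresis, with DMSO serving as baseline.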

[20] = target: Oxysterols receptor LXR-alpha (Homo sapiens) (UniProt Q13133); test: ATG_LXRa_TRANS: Attagene TRANS-FACTORIAL HepG2 Assay for human Liver X Receptor alpha (LXRa) (AID 2282980); conditions: HepG2 Attagene TRANS reporter, LXRa transactivation
Chain of Oxysterols receptor LXR-alpha (Homo sapiens) (Q13133 whole entry, looked up): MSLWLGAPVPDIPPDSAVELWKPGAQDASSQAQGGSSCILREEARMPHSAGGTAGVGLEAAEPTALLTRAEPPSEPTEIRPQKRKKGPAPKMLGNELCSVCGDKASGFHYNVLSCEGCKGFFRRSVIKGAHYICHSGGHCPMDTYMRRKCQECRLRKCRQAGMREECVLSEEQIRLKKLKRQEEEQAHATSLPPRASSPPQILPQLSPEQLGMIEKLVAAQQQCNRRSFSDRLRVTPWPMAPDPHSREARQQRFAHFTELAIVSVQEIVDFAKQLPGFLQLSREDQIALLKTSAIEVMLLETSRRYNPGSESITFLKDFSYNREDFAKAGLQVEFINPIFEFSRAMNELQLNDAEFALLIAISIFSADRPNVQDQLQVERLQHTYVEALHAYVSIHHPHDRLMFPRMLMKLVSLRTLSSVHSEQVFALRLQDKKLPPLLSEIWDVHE
Outline: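 Transient HepG2 transfectants, 24 h dosing, RT-PCR/CE mRNA reporter quantitation; gain-of-signal vs DMSO.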

Measured: AC50

O=C=Nc1ccc(Cl)cc1
active: [10] 149 µM
inactive: [1] | [2] | [3] | [4] | [5] | [6] | [7] | [8] | [9]

Nc1c(Oc2ccccc2)cc(O)c2c1C(=O)c1ccccc1C2=O
inactive: [1] | [3] | [4] | [5] | [11] | [6] | [12] | [13] | [7] | [14] | [8] | [15] | [9] | [10]
active: [2] 7.82 µM

N#Cc1ccccc1N
inactive: [1] | [2] | [16] | [3] | [17] | [4] | [5] | [18] | [19] | [6] | [12] | [7] | [15] | [9] | [10]

C=CCCl
inactive: [1] | [2] | [3] | [4] | [11] | [6] | [12] | [7] | [8] | [9] | [10]

COC(F)(C(F)(F)C(F)(F)F)C(F)(C(F)(F)F)C(F)(F)F (centres undefined)
inactive: [1] | [2] | [16] | [3] | [17] | [4] | [5] | [11] | [19] | [20] | [6] | [12] | [13] | [7] | [8] | [15] | [9]

CCC(C)(C#N)N=NC(C)(C#N)CC (centres undefined)
inactive: [1] | [2] | [3] | [17] | [4] | [5] | [18] | [12] | [13] | [7] | [8] | [9] | [10]

O=S(=O)(Oc1ccc(Cl)cc1)c1ccc(Cl)cc1
active: [2] 10.7 µM
inactive: [1] | [3] | [4] | [18] | [11] | [13] | [8] | [15] | [9] | [10]

Cc1ccc(CCl)cc1
inactive: [1] | [2] | [16] | [3] | [17] | [5] | [11] | [19] | [6] | [12] | [13] | [7] | [8] | [15] | [9]

C=CCN=C=S
inactive: [1] | [2] | [16] | [3] | [4] | [5] | [6] | [7] | [8] | [9] | [10]

O=C1C=CC(=O)c2ccccc21
inactive: [1] | [3] | [17] | [18] | [11] | [19] | [20] | [6] | [13] | [7] | [14] | [8] | [15] | [9] | [10]
active: [2] 11.1 µM
